Inhibition data for 40 compounds are collected here from ChEMBL document CHEMBL1157539, “Thousands of chemical starting points for antimalarial lead identification” (Nature, 2010).

The Inhibition is the drop in the measured response relative to a control, in per cent.

The test system of one experiment is Plasmodium falciparum. Nature of the experiment: GSK_TCMDC: Inhibition of Plasmodium falciparum Dd2 in whole red blood cells, using parasite LDH activity as an index of growth. Test compounds present at 2uM. The format is functional.
For the compound `CC12CCC(CN(CC(O)Cn3c4ccccc4c4cc(I)ccc43)C1)C2(C)C.Cl` (centres undefined), the Inhibition was 82%.
On the same count and under the same terms, in the case of `O=C(Nc1ccc2c(c1)CCC2)c1ccc(CN2CCCN(Cc3cccc(O)c3)CC2)cc1.O=C(O)C(F)(F)F` it was 46%; in that of `COc1ccc2ncc(Cl)c(NCC3(O)CCC(NCc4ccc5c(n4)NC(=O)CS5)CC3)c2n1.Cl` (centres undefined), 31%.
The compound `CC(=O)NCCNCc1cccc(C(=O)NCc2cccc(C(F)(F)F)c2)c1` returned an Inhibition of 0%.

Another experiment relates to HepG2. As to the kind of experiment: GSK_TCMDC: Percent inhibition of human HepG2 cell line. Test compounds present at 10uM. The format is functional.
`CCn1c(-c2nonc2N)nc2c(-c3cccc(NC(=O)Nc4cccc(Cl)c4)c3)ncc(OCCCN)c21.O=C(O)C(F)(F)F` came in with an Inhibition of 9%.
Take `Cc1ccc2[nH]c3c(c2c1)CC(C(=O)NCCC(C)C)NC31CCN(Cc2ccccc2)CC1` (centres undefined): the Inhibition turned out to be 15%.
Take `Cc1cccn2c(=O)c3cc(C(=O)NCCN4CCOCC4)c(=N)n(CCc4ccccc4)c3nc12`: the Inhibition amounted to 13%.
In turn, `COc1ccc2nccc([C@@H](O)CN3CCC(NC(=O)c4cc5ccccc5[nH]4)CC3)c2c1.CS(=O)(=O)O` registered an Inhibition of 19%.
`Cc1ccc(C(=O)Nc2cccc(CN3CCCN(Cc4ccc(O)cc4)CC3)c2)s1.O=C(O)C(F)(F)F` yielded an Inhibition of 17%.
For the compound `COc1ccc2nc(-c3ccccc3)cc(NCCN(C)C)c2c1`, the Inhibition is listed as 0%.
In the case of `CCCC(CNCc1ccc(Cl)c(C(F)(F)F)c1)CNc1nc2cnccc2[nH]1.Cl` (centres undefined), the Inhibition came out at 26%.
Same read-out and setting: in the case of `O=C(Nc1ccccc1N1CCOCC1)c1ncoc1-c1ccccc1C(F)(F)F` it was 0%; in that of `O=C(Nc1ccc(C(=O)N2CCN(CCN3CCN(c4cccc(C(F)(F)F)c4)CC3)CC2)cc1)c1ccc(C(F)(F)F)cc1`, 39%.
Compound `O=C(Nc1cccc(CN2CCCN(Cc3ccc(O)cc3)CC2)c1)c1ccc2ccccc2n1.O=C(O)C(F)(F)F` came in with an Inhibition of 13%.
Still for that read-out and setting: in the case of `Cc1ccc(C)c(Cn2ccc3nc(Cl)nc(Cl)c32)c1` it was 0%; in that of `O=C(Nc1cccc(C(F)(F)F)c1)Nc1ccc2nonc2c1`, 0%.
For the compound `CCCCCC(=O)N1CCOC(CCN2CCC(c3ccccc3)CC2)(c2ccc(Cl)c(Cl)c2)C1` (centres undefined), the Inhibition came to 17%.
On to `CCN(CC)c1nc(-c2ccccc2)cc(-c2ccccc2)c1C#N`, for which the Inhibition was 0%.
In turn, `COc1ccc2[nH]cc(C3CCN(CCCCCNC(=O)c4ccc(-c5ccccc5)cc4)CC3)c2c1` gave an Inhibition of 50%.
As to `CN(C)CCOc1cc(NC(=O)Nc2ccc(Cl)cc2C(F)(F)F)ccc1I`, the Inhibition is 0%.
Compound `O=C(/C=C/c1ccc(Cl)cc1)NCCCCCN1CCC(C(=O)Nc2ccc(Cl)c(Cl)c2)CC1` yielded an Inhibition of 47%.
On to `Cc1cc(C2CCN(CCCCNC(=O)c3ccc(-c4ccc(C(F)(F)F)cc4)cc3)CC2)c(C)cc1OCC#N`, for which the Inhibition worked out at 40%.
Compound `O=C(Nc1cccc(-c2ccc(-c3nc4cc(F)ccc4[nH]3)s2)c1)c1ccncc1` returned an Inhibition of 74%.
With `COc1cc2nc(NCCc3ccccc3)nc(N(C)Cc3ccccc3)c2cc1OC`, the Inhibition is listed as 31%.
Compound `COc1cc(CCNC(=N)/C=C/c2ccc(Cl)cc2)ccc1Cl.Cl` came in with an Inhibition of 68%.
As for `Cc1nc(O)c2c(ccc3ccc(CNc4ccc(C(=O)N[C@@H](CCC(=O)O)C(=O)O)cc4)cc32)n1`, the Inhibition is on record as 32%.
`COc1ccc(C(=O)NCC(C)(C)c2nc(-c3ccc(Cl)c(O)c3)c(-c3ccncc3)[nH]2)cc1OCCN(C(C)C)C(C)C.Cl` displayed an Inhibition of 62%.
`Cc1oc(-c2ccccc2)nc1CCOc1ccc(C[C@H](Nc2ccccc2C(=O)c2ccccc2)C(=O)NCc2ccccn2)cc1` showed an Inhibition of 0%.
Regarding `CC(C)(C)c1ccc(NC(=O)c2cccc(CN3CCCN(Cc4ccsc4)CC3)c2)cc1.O=C(O)C(F)(F)F`, the Inhibition is 33%.
`NC(=O)c1cccc(C(=O)Nc2ccc(-c3cccc(-c4nc5cc(C(F)(F)F)ccc5[nH]4)c3)cc2)c1` gave an Inhibition of 74%.
Consider `COc1ccccc1-c1cc(C(=O)N2CCN(S(=O)(=O)c3ccc(C)cc3)CC2)[nH]n1`, for which the Inhibition came out at 0%.
On the same count and under the same terms, next, `CS(=O)(=O)c1cccc(-c2ccc3oc(C(N)=O)c(NC(=O)c4cccs4)c3c2)c1`: 11%; `CCOc1ccccc1C=CC(=O)Nc1ccc2nc(N3CCN(C)CC3)cc(C)c2c1`: 16%.
The compound `CCOC(=O)c1cc(C(=O)NCCCCN2CCC(c3cn(C)c4ccccc34)CC2)ccc1-c1ccc(C(F)(F)F)cc1` gave an Inhibition of 25%.
Still for that read-out and setting: next, `Cc1nc2nc(N)nc(N)c2c(C)c1Cc1ccccc1I.Cl`: 63%; `O=C(O)C(F)(F)F.OC1CCCN(Cc2ccc(-c3cccc(-c4nc5cc(F)ccc5[nH]4)c3)cc2)C1` (centres undefined): 28%.
In the case of `O=C(Nc1ccc(Cl)c(Cl)c1)N[C@H]1CCN(CCCCCNC(=O)C2CC2c2ccc(Cl)c(Cl)c2)C1` (some centres undefined), the Inhibition turned out to be 42%.
Compound `CC(C)CCNC(=O)c1cnc2c(O)cccc2c1Nc1cccc(NC(=O)c2ccc(F)cc2)c1.O=C(O)C(F)(F)F` yielded an Inhibition of 51%.
`CCCCCCn1c(Sc2ccc(C#N)c([N+](=O)[O-])c2)nnc1-c1cc(OC)cc(OC)c1` came in with an Inhibition of 35%.
The compound `Cc1cc(=NN=CC=Cc2ccccc2)c2ccccc2[nH]1` had an Inhibition of 19%.
Still for that read-out and setting: next, `CC12CCC(CN(CC(O)Cn3c4ccccc4c4cc(I)ccc43)C1)C2(C)C.Cl` (centres undefined): 0%; `O=C(Nc1ccc2c(c1)CCC2)c1ccc(CN2CCCN(Cc3cccc(O)c3)CC2)cc1.O=C(O)C(F)(F)F`: 45%; `COc1ccc2ncc(Cl)c(NCC3(O)CCC(NCc4ccc5c(n4)NC(=O)CS5)CC3)c2n1.Cl` (centres undefined): 39%.
Take `CC(=O)NCCNCc1cccc(C(=O)NCc2cccc(C(F)(F)F)c2)c1`: the Inhibition came to 1%.
